SMILES strings stand for the structures. Unmarked numbers belong to inactive results. Inconclusive results are not listed. Calls of active or inactive are those of the source. Unless noted, the call rests on the fitted dose curve.

Assay [1] in a line: Nuclear factor erythroid 2-related factor 2/antioxidant responsive element (Nrf2/ARE) small molecule agonists: qHTS cell viability counter screen in human keratinocytes (AID 1919968; active means well fitted curve in the direction sought with a large enough effect in the repeat runs; an effect the other way counts as inactive or inconclusive; further: nearly all actives have a fitted effect of over 55% in size; further: potency means the concentration at half of the fitted maximal effect). In outline: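 Stably transfected HaCaT (KeratinoSens), 1,500/well. Test agents in DMSO were applied for 23 h, 37 C/5% CO2. CellTiter-Fluor was incubated 1 h before the fluorescence read.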
(Quantitative high-throughput screening tests each substance at several concentrations.)

A short description of assay [2]: Nuclear factor erythroid 2-related factor 2/antioxidant responsive element (Nrf2/ARE) small molecule agonists: luciferase reporter gene qHTS assay in human keratinocytes (AID 1919969). Further: nearly all actives have a fitted effect of over 35% in size. Further: potency means the concentration at half of the fitted maximal effect. In general terms: In a reporter assay the amount or activity of a reporter protein is the signal.
Assay [3] deals with Gonadotropin-releasing hormone receptor (Homo sapiens) (UniProt P30968). Put plainly: Human gonadotropin-releasing hormone receptor (GnRHR) small molecule agonists, calcium flux assay in GnRHR-HEK293 cells (AID 1920063). Further: nearly all actives have a fitted effect of over 35% in size. In outline:
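Stable human GnRHR HEK293 line. 18 h plating, then calcium dye for 1 h at 37 C. Agonist-mode compound addition from DMSO stocks; fluorescence monitored 3 min.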
Background: Calcium flux is commonly read through the fluorescence of an indicator in the cells.

The target in assay [4] is KiSS-1 receptor (Homo sapiens) (UniProt Q969F8). In words: Human kisspeptin (KISS1R) small molecule agonists, calcium flux assay in KISS1R-HEK293 cells (AID 1920064; active means well fitted curve in the direction sought with a large enough effect in the repeat runs; an effect the other way counts as inactive or inconclusive). In outline:
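After overnight (18 h) culture at 37 C/5% CO2, human KISS1R-HEK293 cells received calcium dye for 1 h, then test compound; emission at 540 nm (excitation 480 nm) was tracked for 3 min.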

Assay [5] is described as follows: G protein-coupled receptor (GPCR) small molecule agonists, calcium flux assay: HEK293 wild type cell line counter screen (AID 1920065). In outline:
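Following 18 h incubation at 37 C/5% CO2, plates got calcium dye for 1 h; compounds, ATP or DMSO were then pinned in and fluorescence followed kinetically (480/540 nm).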

The nature of assay [6]: p53 small molecule agonists, cell-based qHTS assay with human liver microsomes (AID 1963577). In outline: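 p53RE-bla cells, 4,000/well, compound added after 5 h, with human liver microsomes 0.5 mg/mL and NADPH 0.5 mg/mL final; 16 h at 37 C, then LiveBLAzer 2 h RT, fluorescence.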
Assay [7] can be described thus: p53 small molecule agonists, cell-based qHTS assay with rat liver microsomes (AID 1963578). In outline: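 p53RE-bla cells, 4,000/well, pre-incubated 5 h, then given compounds plus rat liver microsomes (0.5 mg/mL final) and NADPH (0.5 mg/mL final). Incubation 16 h at 37 C; beta-lactamase reporter read by LiveBLAzer fluorescence after 2 h at room temperature.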
Assay [8] is described as follows: p53 small molecule agonists, cell-based qHTS assay with human liver microsomes: qHTS cell viability counter screen (AID 1963579). Further: nearly all actives have a fitted effect of over 45% in size. In outline: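 p53RE-bla cells, 4,000/well, dosed 5 hours after plating, with human liver microsomes (0.5 mg/mL final) plus NADPH (0.5 mg/mL final), 16 hours at 37 C. Viability read as CellTiter-Glo luminescence after 30 min at room temperature.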

Assay [9] is described as follows: p53 small molecule agonists, cell-based qHTS assay with rat liver microsomes: qHTS cell viability counter screen (AID 1963580). Further: nearly all actives have a fitted effect of over 45% in size. In outline: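 Cytotoxicity counter screen: intracellular ATP measured by CellTiter-Glo luminescence in the same wells as the beta-lactamase reporter read, on HCT-116 p53RE-bla cells exposed 16 h at 37 C to compounds with rat liver microsomes and NADPH, each 0.5 mg/mL final.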

A short description of assay [10]: p53 small molecule agonists, cell-based qHTS assay: qHTS cell viability counter screen (AID 1963581). Further: nearly all actives have a fitted effect of over 45% in size. Further: potency means the concentration at half of the fitted maximal effect. In outline:
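qHTS counter screen: 16 h compound exposure at 37 C of p53RE-bla HCT-116 cells (4,000 per well, seeded 5 h prior), cell viability by ATP luminescence.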

The target of assay [11] is 5-hydroxytryptamine receptor 2A (Homo sapiens) (UniProt P28223). In words: 5-hydroxytryptamine receptor 2A (HTR2A) small molecule antagonists, cell-based qHTS assay (AID 1963586). Further: nearly all actives have a fitted effect of over 45% in size. In outline:
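CHO cells stably expressing human HTR2A were plated for 18 h at 37 C, then loaded with calcium dye for 1 h. Compounds were preincubated 5 min at room temperature before DOI (4 nM solution) was added. Kinetic fluorescence was read for 3 min.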

The target is the same in assay [12]. In words: 5-hydroxytryptamine receptor 2A (HTR2A) small molecule agonists, cell-based qHTS assay (AID 1963587). Further: nearly all actives have a fitted effect of over 30% in size. In outline:
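CHO cells stably expressing human HTR2A, plated 18 h, loaded with calcium dye 1 h at 37 C. Agonist mode: compounds added and intracellular calcium fluorescence recorded kinetically for 2 min at 1 sec intervals.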

Assay [13] deals with Muscarinic acetylcholine receptor M1 (Homo sapiens) (UniProt P11229). In words: Cholinergic receptor muscarinic 1 (CHRM1) small molecule agonists, cell-based qHTS assay (AID 1963589). Further: nearly all actives have a fitted effect of over 35% in size. In outline: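 Kinetic fluorescence (1 s intervals) of calcium-sensitive dye in human M1 CHO cells after compound addition; cells pre-incubated 18 h at 37 C/5% CO2 and dye-loaded 1 h.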
Muscarinic acetylcholine receptor M1 (Homo sapiens), sequence (P11229 whole entry, looked up): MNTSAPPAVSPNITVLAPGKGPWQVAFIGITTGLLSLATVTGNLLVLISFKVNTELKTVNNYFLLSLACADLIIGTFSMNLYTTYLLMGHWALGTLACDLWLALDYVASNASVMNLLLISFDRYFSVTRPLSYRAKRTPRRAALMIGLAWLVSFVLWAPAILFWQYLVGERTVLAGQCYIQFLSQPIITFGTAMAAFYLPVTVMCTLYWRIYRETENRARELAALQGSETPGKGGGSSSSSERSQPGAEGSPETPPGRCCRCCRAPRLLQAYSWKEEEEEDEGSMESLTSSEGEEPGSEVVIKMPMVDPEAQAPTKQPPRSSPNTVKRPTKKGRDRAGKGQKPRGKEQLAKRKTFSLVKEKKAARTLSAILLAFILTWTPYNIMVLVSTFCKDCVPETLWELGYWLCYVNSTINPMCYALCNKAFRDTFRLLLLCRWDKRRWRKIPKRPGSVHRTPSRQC
Assay [14] concerns the target Beta-2 adrenergic receptor (Homo sapiens) (UniProt P07550). In words: Adrenergic beta2 receptor (ADRB2) small molecule antagonists, cell-based qHTS assay (AID 1963592). Further: series mostly up to about 92 µM; nearly all actives have a fitted effect of over 50% in size. In outline:
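Assay format: CHO-ADRB2 cells, 18-20hr seeding at 37C/5% CO2, then compound plus 1nM isoproterenol agonist mix for 0.5hr RT. Homogeneous time-resolved fluorescence cAMP detection after 1hr, expressed as 665/615 nm ratio.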

The nature of assay [15]: p53 small molecule agonists, cell-based qHTS assay (AID 1963582; active means well fitted activation curve with a large enough effect in the signal ratio in the repeat runs, not every such curve was filed as active; the % refers to the signal ratio). In outline: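 Measured: fluorescence from cleaved LiveBLAzer substrate. System: p53RE-bla cells, 16 h compound treatment at 37 C, 2 h substrate step at room temperature.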
The nature of assay [16]: cAMP Responsive Elements (CRE) small molecule agonists, cell-based qHTS assay (AID 1963590). In outline: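 Test agents in DMSO were incubated 3 h at 37 C/5% CO2 with CRE-bla HEK 293T cells seeded 18 h earlier; LiveBLAzer B/G FRET substrate was added and read after 2 h at room temperature.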
Assay [17] can be described thus: cAMP Responsive Elements (CRE) small molecule antagonists, cell-based qHTS assay (AID 1963591; active means well fitted inhibition curve with a large enough effect in the signal ratio in the repeat runs, not every such curve was filed as active; the % refers to the signal ratio). In outline: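 Reporter line CRE-bla HEK 293T in dialyzed-FBS DMEM; cells preincubated 18 h, treated 3 h with compound plus NKH477 (0.25 uM final); LiveBLAzer FRET, 2 h RT.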
Assay [18] concerns the target D(2) dopamine receptor (Homo sapiens) (UniProt P14416). In words: Dopamine D2 receptor (DRD2) small molecule agonists, cell-based qHTS assay (AID 1963594). Further: nearly all actives have a fitted effect of over 35% in size. In outline:
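HEK293 cells stably expressing human DRD2, pre-treated with PDE inhibitor Ro20-1724 (0.1 mM final) and compound 10 min at room temperature, then stimulated with NKH477 (200nM […]) for 30 min. cAMP read by HTRF (665/620 nm).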

Assay [19] shares this target. Put plainly: Dopamine D2 receptor (DRD2) small molecule antagonists, cell-based qHTS assay (AID 1963595; active means well fitted inhibition curve with a large enough effect in the signal ratio in the repeat runs, with a control signal flat; the % refers to the signal ratio). In outline:
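Cells were plated and grown for 24 h at 37 °C. Ro20-1724 (0.1 mM final) went in first, then compound for 10 min. NKH477 (200 nM) with quinpirole (12 nM) followed for 30 min at RT, then HTRF detection reagents for 1 h.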

Assay [20] deals with Muscarinic acetylcholine receptor M1 (Homo sapiens) (UniProt P11229). Put plainly: Cholinergic receptor muscarinic 1 (CHRM1) small molecule antagonists, cell-based qHTS assay (AID 1963588). Further: nearly all actives have a fitted effect of over 40% in size. In outline:
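Compounds were tested at 15 concentrations in three independent runs. Dye-loaded CHRM1-CHO cells were exposed 5 min at room temperature before stimulation by acetylcholine added at 50nM. Intracellular calcium was read kinetically on FDSS for 3 min.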
On the % scale 0 is the no-effect control and ±100 the full control effect.

Beta-2 adrenergic receptor (Homo sapiens), sequence (P07550 whole entry, looked up): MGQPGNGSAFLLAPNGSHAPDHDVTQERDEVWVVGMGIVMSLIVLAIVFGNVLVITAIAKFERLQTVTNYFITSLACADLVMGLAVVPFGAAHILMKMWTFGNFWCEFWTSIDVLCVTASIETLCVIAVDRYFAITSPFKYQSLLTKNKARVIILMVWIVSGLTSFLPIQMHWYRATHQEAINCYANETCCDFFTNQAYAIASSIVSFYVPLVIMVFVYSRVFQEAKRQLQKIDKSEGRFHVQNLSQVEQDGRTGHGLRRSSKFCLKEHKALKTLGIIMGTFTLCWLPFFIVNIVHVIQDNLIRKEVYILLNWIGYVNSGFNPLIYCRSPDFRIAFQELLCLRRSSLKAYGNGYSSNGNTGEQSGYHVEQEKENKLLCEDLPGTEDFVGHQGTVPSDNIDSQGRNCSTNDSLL
D(2) dopamine receptor (Homo sapiens), sequence (P14416 whole entry, looked up): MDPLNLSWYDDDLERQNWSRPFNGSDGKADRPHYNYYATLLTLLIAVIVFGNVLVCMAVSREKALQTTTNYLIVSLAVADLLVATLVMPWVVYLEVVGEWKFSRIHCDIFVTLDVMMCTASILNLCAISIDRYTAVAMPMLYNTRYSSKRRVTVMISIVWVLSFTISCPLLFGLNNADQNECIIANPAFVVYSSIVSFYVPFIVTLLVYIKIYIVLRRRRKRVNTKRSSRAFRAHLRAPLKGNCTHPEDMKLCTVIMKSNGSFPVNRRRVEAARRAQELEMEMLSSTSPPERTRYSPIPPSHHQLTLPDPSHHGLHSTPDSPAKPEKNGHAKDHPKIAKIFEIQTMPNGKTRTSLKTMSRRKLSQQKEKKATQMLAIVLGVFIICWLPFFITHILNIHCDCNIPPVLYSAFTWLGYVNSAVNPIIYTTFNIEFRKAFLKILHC
KiSS-1 receptor (Homo sapiens), sequence (Q969F8 whole entry, looked up): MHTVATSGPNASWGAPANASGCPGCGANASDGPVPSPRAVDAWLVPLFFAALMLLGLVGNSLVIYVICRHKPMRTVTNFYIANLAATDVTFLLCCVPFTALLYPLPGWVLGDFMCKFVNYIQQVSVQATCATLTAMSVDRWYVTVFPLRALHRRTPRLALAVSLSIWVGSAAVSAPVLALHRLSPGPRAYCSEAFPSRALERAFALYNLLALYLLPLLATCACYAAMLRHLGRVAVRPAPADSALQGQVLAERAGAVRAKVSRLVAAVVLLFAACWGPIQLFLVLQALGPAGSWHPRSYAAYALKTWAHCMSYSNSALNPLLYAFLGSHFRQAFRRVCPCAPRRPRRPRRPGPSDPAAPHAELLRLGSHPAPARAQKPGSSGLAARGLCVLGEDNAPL
Gonadotropin-releasing hormone receptor (Homo sapiens), sequence (P30968 whole entry, looked up): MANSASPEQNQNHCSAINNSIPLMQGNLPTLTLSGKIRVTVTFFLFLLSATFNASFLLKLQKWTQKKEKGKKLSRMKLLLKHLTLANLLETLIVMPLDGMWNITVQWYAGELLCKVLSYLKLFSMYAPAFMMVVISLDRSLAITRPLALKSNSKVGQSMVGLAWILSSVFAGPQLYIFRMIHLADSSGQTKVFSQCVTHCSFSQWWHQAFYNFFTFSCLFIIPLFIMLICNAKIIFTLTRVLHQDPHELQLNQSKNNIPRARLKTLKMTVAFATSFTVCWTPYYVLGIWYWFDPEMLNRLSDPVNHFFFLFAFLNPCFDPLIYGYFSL
5-hydroxytryptamine receptor 2A (Homo sapiens), sequence (P28223 whole entry, looked up): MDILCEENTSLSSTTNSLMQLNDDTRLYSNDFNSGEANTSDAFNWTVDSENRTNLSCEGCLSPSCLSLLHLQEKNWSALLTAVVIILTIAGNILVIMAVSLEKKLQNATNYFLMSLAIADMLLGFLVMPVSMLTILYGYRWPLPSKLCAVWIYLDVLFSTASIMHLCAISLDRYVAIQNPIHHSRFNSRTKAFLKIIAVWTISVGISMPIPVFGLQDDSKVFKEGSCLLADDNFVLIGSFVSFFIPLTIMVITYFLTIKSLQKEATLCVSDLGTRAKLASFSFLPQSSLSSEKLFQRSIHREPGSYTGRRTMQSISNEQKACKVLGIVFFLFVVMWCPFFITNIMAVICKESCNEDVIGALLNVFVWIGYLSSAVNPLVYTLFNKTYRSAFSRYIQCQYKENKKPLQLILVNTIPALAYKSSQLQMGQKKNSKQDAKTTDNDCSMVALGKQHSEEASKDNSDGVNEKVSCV

With `COc1ccc(C(c2ccc(OC)cc2)C(Cl)(Cl)Cl)cc1`, the values for the Potency in assay [1] and in assay [2] were 19.2 µM (active) and 27.1 µM (active), respectively. For the same compound, the Potency entry in assay [3], in assay [4], in assay [5], in assay [6], in assay [7] and in [8] was “inactive” each time. Besides, the Potency result in assay [9], in assay [10], in [11], in assay [12], in [13] and in assay [14] was “inactive” each time.

On to `CCSC(=O)Cl`, for which the Potency entry in [1], in assay [2], in assay [3], in assay [4], in assay [5] and in [6] was “inactive” in each case. In addition, the Potency entry in assay [7], in assay [8], in assay [9], in [10], in assay [15] and in [12] was “inactive” in each case. The Potency result in assay [13], in assay [16], in assay [17], in assay [14], in [18] and in [19] was “inactive” throughout.

In the case of `c1ccc2c(c1)Sc1ccccc1N2CC1CN2CCC1CC2` (stereo not drawn), in assay [1], the Potency was 33.5 µM (active). The Potency result in [2], in [3], in assay [4], in [5], in [6] and in [7] was “inactive” each time. Also, the Potency entry in [8], in [9], in assay [10], in assay [11], in [20] and in assay [13] was “inactive” in each case. In addition, the Potency result in [18] and in assay [19] was “inactive” throughout.

As to `C[C@@H](Oc1ccc(Cl)cc1Cl)C(=O)O`, the Potency result in assay [1], in [2], in assay [3], in assay [4], in assay [5] and in assay [6] was “inactive” in each case. In addition, the Potency entry in assay [7], in [8], in assay [9], in [10], in [11] and in assay [12] was “inactive” in each case. Also, the Potency result in assay [20], in [13], in assay [14], in assay [18] and in assay [19] was “inactive” throughout.

With `CC(N)=S`, the Potency result in assay [1], in [2], in [3], in [4], in assay [5] and in assay [6] was “inactive” throughout. Further, the Potency entry in assay [7], in assay [8], in assay [9], in assay [10], in [15] and in assay [16] was “inactive” throughout. Besides, the Potency result in [17], in [14], in [18] and in [19] was “inactive” each time.

For `Clc1cc2c(cc1Cl)Oc1cc(Cl)c(Cl)cc1O2`, the activity change, negative = cytotoxicity in [1] was 5.41% [at 0.349 µM]; in [8] it was -6.87% [at 0.249 µM]; in assay [9], 0.149% [at 0.249 µM]; in [10], 1.19% [at 0.249 µM]. Besides, the activity, positive = activation in assay [2] was 4.08% [at 0.349 µM]. For the same compound, the activity change in [3] is 1.13% [at 0.217 µM, active compounds read high]. Moreover, the activation is -3.37% [at 0.29 µM] in assay [4]; 0.634% [at 0.217 µM] in [5]; 0.165% [at 0.249 µM] in assay [6]; -1.51% [at 0.249 µM] in assay [7]; 1.03% [at 0.249 µM] in assay [15]; 0.0128% [at 0.349 µM] in assay [16]. Moreover, the activation in [18] was 0.882% [at 0.349 µM]. Moreover, the activity change, negative = inhibition was -0.651% [at 0.349 µM] in [17] and -6.33% [at 0.348 µM] in [19].

Take `CC[C@@H](CO)NC(=O)[C@@H]1C=C2c3cccc4c3c(cn4C)C[C@H]2N(C)C1`: the Potency result in assay [1], in assay [2], in assay [3], in assay [4], in assay [5] and in assay [6] was “inactive” in each case. Besides, the Potency entry in assay [7], in assay [8], in assay [9], in assay [10], in assay [15] and in [16] was “inactive” throughout. In addition, the Potency result in assay [17] is “inactive”.

With `NC(=O)c1ccc(N)nc1`, the Potency result in [1], in [2], in assay [3], in assay [4], in assay [5] and in assay [6] was “inactive” each time. For the same compound, the Potency entry in [7], in assay [8], in assay [9], in assay [11], in assay [12] and in assay [20] was “inactive” each time. The Potency result in assay [14] and in assay [19] was “inactive” throughout. For the same compound, in [10], the Potency was 5.76 µM (active).
